{"source": "PubChem BioAssay (NCATS)", "note": "Inconclusive results are not listed. A number with no mark means an inactive call. Activity calls are given as the source filed them. Calls follow the shape of the dose curve; as a rule, active = well fitted cell-killing curve with a large enough effect; inconclusive = small, poorly fitted or top-dose-only effect, or effect the other way; inactive = no such curve, though single readings can be large or run the other way. Potency is read from the fitted curve at half-maximal effect.", "data": [{"assay": "Quantitative highthroughput screen to assess conditional lethalithy of SEM cells grown in RPMI1640 with unreated serum (RPMI+s) (AID 1963883); also: nearly all actives have a fitted effect of over 35% in size", "settings": "SEM B-ALL cells, CellTiter-Glo viability, 48 h; series mostly up to 45.8 µM; viability: at the top concentration", "description": "Assay Provider: Jason Cantor Ph.D.\nDepartment of Biochemistry\nUniversity of Wisconsin-Madison, Madison, WI, USA\nChemical screening studies have identified drug sensitivities across hundreds of cancer cell lines but most putative therapeutics fail to translate. Discovery and development of drug candidates in models that more accurately reflect nutrient levels in human blood is a major challenge. Here we performed high-throughput screens in conventional versus Human Plasma-Like Medium (HPLM) to identify compounds that were \"missed\" when screening using the artificial culture condition. Sets of conditional anticancer compounds spanned phases of clinical development and included non-oncology drugs were assessed. […] We also traced conditional phenotypes for several chemotherapeutics to availability of HPLM-specific metabolites and confirmed others for compounds whose reported targets are encoded by nonessential genes. Our findings establish generalizable strategies for exploiting conditional lethality in HPLM to reveal therapeutic candidates and mechanisms of action in cancer cells.\nDescribed herein are the results of each viability screens against three cell lines: NOMO1 (an acute myeloid leukemia cell line); P12-Ichikawa (a T-cell acute lymphoblastic leukemia); and SEM (a B-cell ALL). Each assay was screened using 3 different cell culture media: homemade human plasma-Like medium with 10% dialyzed fetal bovine serum (HPLM+ds); RPMI1640 with 10% untreated FBS and 5mM glucose (RPMI+s); and RPMI1640 with 10% dialyzed fetal bovine serum and 5 mM glucose (RPMI+ds).\nPROTOCOL TABLE (as described by Inglese J, Shamu CE and Guy RK. 2007)\nSEQUENCE No. (e.g., 1, 2, 3, etc.); […] (e.g., Cells, Incubation, Reagent, etc.); VALUE and DESCRIPTION.\n1; Cells; 5 uL; white, solid bottom 1536-well Greiner assay plate.\n2; Compounds; 23 nL; Kalypsis pin tool (Wako USA) equipped with a 1536-well pin head to transfer to the assay plates.\n3; Incubation; 48 hours; 37C incubation.\n4; Reagent; 3 uL; CellTiter Glo (Promega).\n5; Incubation; 5 min, room temperature\n6; Detection; Luminescence, Viewlux PerkinElmer.\nNOTES (numbers refer to Sequence numbers above)\n1. Briefly, 5 ul of cell reagent was dispensed using a Multidrop Combi Dispenser. The NOMO1 and SEM cells were plated at 500 cells/well and the P12-Ichikawa line at 1000 cells/well.\n2. After seeding the cells, 23 nL of MIPE 4.1 library compounds (in DMSO) were added to each plate using a Kalypsys 1536 Pintool dispenser. Bortezomib at final concentration of […] and DMSO were added to each plate as positive and negative controls respectively. For each screen, MIPE 4.1 compounds were added over an eleven-point concentration range […] in 3-fold dilutions.\n3. Each plate was covered with a stainless steel gasketed lid to prevent evaporation and incubated for 48 hour at 37C, 95% relative humidity, and 5% CO2.\n4-5. Three microliter CellTilter-GloTM luminescent substrate mix (Promega) reagent was added to the assay plate and incubated at room temperature for 5 min.\n6. The luminescence signal was measured using a ViewLux (PerkinElmer) multiplate reader with a 2 second exposure time per plate. Data for each compound were normalized as percent viability such that measurements for DMSO and the empty well controls in each plate were defined as 100% and 0%, respectively.", "values": [{"smiles": "CCOC(=O)N1c2ccc(C(F)(F)F)cc2[C@@H](N(Cc2cc(C(F)(F)F)cc(C(F)(F)F)c2)C(=O)OC)C[C@H]1CC", "viability": "95.9%"}, {"smiles": "COc1cc2ncn(-c3cc(OCc4ccccc4S(C)(=O)=O)c(C#N)s3)c2cc1OC", "viability": "94.8%"}, {"smiles": "CCCCCCCCCCCCCCCC(=O)OC[C@@H](NC(=O)C(Cl)Cl)[C@H](O)c1ccc([N+](=O)[O-])cc1", "viability": "93.8%"}, {"smiles": "CC(C)OC(=O)[C@H](C)N[P@](=O)(OC[C@H]1O[C@@H](n2ccc(=O)[nH]c2=O)[C@](C)(F)[C@H]1O)Oc1ccccc1", "Potency": "6.62 µM (active)"}, {"smiles": "O=C(NC1CCNCC1)c1[nH]ncc1NC(=O)c1c(Cl)cccc1Cl", "Potency": "1.32 µM (active)"}, {"smiles": "CC(=O)NC[C@H]1CN(c2ccc(N3CCOCC3)c(F)c2)C(=O)O1", "viability": "106%"}, {"smiles": "Cc1cc(=O)oc2cc(O)ccc12", "viability": "95.5%"}, {"smiles": "COc1ccc(F)c(F)c1C(=O)c1cnc(NC2CCN(S(C)(=O)=O)CC2)nc1N", "Potency": "4.18 µM (active)"}, {"smiles": "CN1CCC(COc2cnc(-c3cccc(Cn4nc(-c5cccc(C#N)c5)ccc4=O)c3)nc2)CC1", "viability": "95.2%"}, {"smiles": "COC[C@H](NC(=O)c1cnc(C)s1)C(=O)N[C@@H](COC)C(=O)N[C@@H](Cc1ccccc1)C(=O)[C@@]1(C)CO1", "Potency": "0.0833 µM (active)"}, {"smiles": "OC[C@H]1O[C@@H](n2cnc3c2NC=NC[C@@H]3O)C[C@H]1O", "viability": "88.1%"}, {"smiles": "COc1ccc2c(Oc3ccc(NC(=O)c4c(C)n(CC(C)(C)O)n(-c5ccccc5)c4=O)cc3F)ccnc2c1", "Potency": "3.32 µM (active)"}, {"smiles": "O=C1Nc2ccc(I)cc2C1=Cc1cc(Br)c(O)c(Br)c1", "Potency": "16.6 µM (active)"}, {"smiles": "Cn1cc(-c2ccc(F)c(C(F)(F)F)c2)nc1C1CCN(c2ncnc3[nH]ncc23)CC1", "viability": "94.2%"}, {"smiles": "COc1ccc(-c2coc3cc(O)cc(O)c3c2=O)cc1", "viability": "95.1%"}, {"smiles": "COc1cc(C(C)C)c2c(c1)S(=O)(=O)N(COc1cc(=O)n3cccc(OCCN4CCCCC4)c3n1)C2=O", "viability": "78.5%"}, {"smiles": "CN1CCN(Cc2ccc(NC(=O)Nc3ccc(Oc4cc(NC(=O)C5CC5)ncn4)cc3)cc2C(F)(F)F)CC1", "Potency": "0.0118 µM (active)"}, {"smiles": "OC[C@H]1O[C@@H](O[C@H]2[C@@H](O)[C@@](O)(CO)O[C@@H]2CO)[C@H](O)[C@@H](O)[C@@H]1O", "viability": "100%"}, {"smiles": "CN(C)c1cc(NC(=O)CNC(C)(C)C)c(O)c2c1C[C@@H]1C[C@H]3[C@H](N(C)C)C(=O)C(C(N)=O)=C(O)[C@@]3(O)C(=O)C1=C2O", "viability": "77.7%"}, {"smiles": "CNC(=O)c1ccccc1Sc1ccc2c(C=Cc3ccccn3)n[nH]c2c1", "Potency": "5.26 µM (active)"}, {"smiles": "Cc1oncc1C(=O)Nc1ccc(C(F)(F)F)cc1", "viability": "72.9%"}, {"smiles": "O=C(CCCCCCC(=O)Nc1cccnc1)NO", "Potency": "8.33 µM (active)"}, {"smiles": "COc1ccc2nc(S(=O)Cc3ncc(C)c(OC)c3C)[nH]c2c1", "note": "(stereo not given)", "viability": "72.9%"}, {"smiles": "CNC(=O)c1ccc(C)c(-n2c(C)cc(OCc3ccc(F)cc3F)c(Br)c2=O)c1", "viability": "87.3%"}, {"smiles": "CC1(C)CCC(CN2CCN(c3ccc(C(=O)NS(=O)(=O)c4ccc(NCC5CCOCC5)c([N+](=O)[O-])c4)c(Oc4cnc5[nH]ccc5c4)c3)CC2)=C(c2ccc(Cl)cc2)C1", "Potency": "0.0526 µM (active)"}, {"smiles": "Cc1cc(Nc2cc(CN3CCOCC3)c3nc(C)c(Cc4ccc(Cl)cc4F)n3n2)n[nH]1", "Potency": "2.09 µM (active)"}, {"smiles": "Cn1cc(C[C@@H](N)C(=O)O)c2ccccc21", "viability": "71.3% [at 23.2 µM]"}, {"smiles": "CC(=O)O[C@H]1C[C@@H]2CC[C@H]3[C@H]4C[C@H]([N+]5(C)CCCCC5)[C@@H](OC(C)=O)[C@@]4(C)CC[C@@H]3[C@@]2(C)C[C@H]1[N+]1(C)CCCCC1", "viability": "91.4%"}, {"smiles": "CCC(C)(C)c1ccc(CC(C)CN2C[C@@H](C)O[C@@H](C)C2)cc1", "note": "(stereo not given in full)", "viability": "87.7%"}, {"smiles": "CCCCCOC(=O)Nc1nc(=O)n([C@@H]2O[C@H](C)[C@@H](O)C2O)cc1F", "note": "(stereo not given in full)", "viability": "95.7%"}, {"smiles": "CC(C)(C)OC(=O)Nc1ccc(-c2cc(C(=O)NCCCCCCC(=O)NO)no2)cc1", "Potency": "1.48 µM (active)"}, {"smiles": "COC(=O)[C@@H]1[C@H]2C[C@@H]3c4[nH]c5ccccc5c4CCN3C[C@@H]2CC[C@@H]1O", "viability": "104%"}, {"smiles": "Cc1ccccc1C(OCCN(C)C)c1ccccc1", "note": "(stereo not given)", "viability": "85.2%"}, {"smiles": "CNC(=O)c1ccc(-c2cnc3ncc(Cc4ccc5ncccc5c4)n3n2)cc1F", "viability": "88.3%"}, {"smiles": "C1CCC(C(CC2CCCCN2)C2CCCCC2)CC1", "note": "(stereo not given)", "Potency": "11.8 µM (active)"}, {"smiles": "CN1CCCN(C(=O)c2cccc(-c3ccc(C=C4C(=O)Nc5ccc(Cl)cc54)o3)c2)CC1", "Potency": "1.32 µM (active)"}, {"smiles": "CC1(C)Cc2c(sc(NC(=S)NC(=O)c3ccccc3)c2C(=O)O)CO1", "viability": "98.3%"}, {"smiles": "CC(=O)c1c(C)c2cnc(Nc3ccc(N4CCNCC4)cn3)nc2n(C2CCCC2)c1=O", "Potency": "4.69 µM (active)"}, {"smiles": "O=C(CCc1ccc(O)cc1)c1c(O)cc(O)cc1O", "viability": "104%"}, {"smiles": "CCN(CC)CCn1c(=O)c(Cc2ccc(OC)cc2)nc2ccccc21", "viability": "107%"}]}]}
